Compounds with a hit are over-represented: about 1.1% of the library has one in this group of screens.
Y pestis TopoI = Yersinia pestis topoisomerase I inhibitors, primary screen, biochemical, cleavage product accumulation, plate reader, single point. AID 504884, 2011. activity, % at 10 µM. Y. pestis Topo-I cleavage product accumulation. 0.064% of 360,000 active. DNA topoisomerase I (Yersinia pestis CO92); in the data active means activity above about 50%, passing the limit was not always enough
Vc quorum ag = inducers of Vibrio cholerae quorum light production without autoinducers, primary screen, BH1578 luxS cqsA deficient, single point; 0.16% of 350,000 active; activation, % at 18.7 µM; V. cholerae BH1578 lux reporter, luminescence, 6 h; in the data active means activation mostly above about 9.7%, no sharp cut-off
CCHF vOTU inh = CCHFV vOTU protease inhibitors, primary screen, biochemical, Pep-AMC substrate, fluorescence; Crimean-Congo hemorrhagic fever virus L polyprotein viral ovarian tumor (vOTU) protease …; inhibition, % at 11.5 µM; 0.55% of 370,000 active; in the data active means inhibition above about 30%; further: 0% = vehicle wells with enzyme and 100% = no enzyme wells
PrPC surface inh = inhibitors of human cell surface prion protein PrPC, primary screen, cell-based, TR-FRET; TR-FRET read-out; inhibition, % at 13.8 µM; 0.43% of 370,000 active; in the data active means inhibition above about 24%; further: 0% = median of the test wells and 100% = reference compound wells
* hit, by the source's call; i = inactive; · = no result shown; + = active, no number.

SMILES | Y pestis TopoI | Vc quorum ag | CCHF vOTU inh | PrPC surface inh
CCCOc1ccc(/C(O)=C2/C(=O)C(=O)N(c3ccccn3)C2c2ccc(OC)cc2)cc1C (stereo not drawn) | 56* | i | 20 | 17
Cc1cccc(C)c1OCc1cc(C(=O)N2CCC(C3CCCCC3)C2)no1 (stereo not drawn) | 55* | 0 | 8 | 0
COc1cccc(C(=O)Nc2ccccc2N2CCCC2)c1 | -7 | 0 | 19 | -6
CC(C)C(=O)N1CCN(c2nc(-c3ccc(Cl)cc3)cs2)CC1 | 53* | i | -1 | 8
COc1cc(NS(=O)(=O)c2ccc(NC(=O)/C(=C/c3ccccc3Cl)NC(=O)c3ccccc3)cc2)nc(OC)n1 | 3 | -1 | 13 | 4
O=c1c([N+](=O)[O-])c(N2CCCCC2)c2ccccc2n1-c1ccccc1 | 2 | + | · | ·
COc1ccc(C[C@@H]2OC3(C=CC(=O)C=C3)O[C@H]2Cc2ccc(OC)cc2)cc1 | 26 | · | · | ·
O=c1[nH]n(Cc2ccccc2)c(=O)c2ccccc12 | 7 | 0 | 3 | 7
COc1ccc(C(=O)c2coc3c2C(=O)C(=O)c2ccccc2-3)cc1 | -17 | -1 | 6 | -12
Cc1cc(C(=O)Cn2nc(C(=O)O)c3ccccc3c2=O)c(C)n1-c1ccc(OC(F)F)cc1 | 68* | 0 | 4 | 7
C=C1C(=O)O[C@H]2C[C@H]1[C@@H](OC(C)=O)C/C(C)=C/CC/C(C)=C\CC[C@]2(C)O | 16 | -2 | 3 | 38*
O=c1[nH]c(Nc2ccc(F)cc2)cc2ccccc12 | -5 | -1 | 105* | 6
CSc1ccc(CN(C)C(=O)c2cc3ccccc3o2)cc1 | 54* | 0 | -4 | 3
CC(C)C(=O)Nc1cccc(COc2ccc(CN(Cc3ccccc3)C(=O)OC(C)(C)C)cc2)c1 | 53* | i | 18 | 2
O=c1c2ccccc2nc(SCc2ccccc2Cl)n1Cc1ccccc1 | 2 | 26* | -1 | 1
O=C(COC(=O)CCC1CCCC1)Nc1ccccc1Br | 24 | -2 | 4 | 1
CCN1CCN(C(=O)C2=C(C(=O)O)CCCC2)CC1 | -5 | i | -3 | 1
COc1ccc(C)cc1S(=O)(=O)N(CC(=O)Nc1ccc2c(c1)OCCO2)Cc1ccccc1 | 21 | 0 | · | ·
O=c1oc(-c2ccccc2)nc2c1C1(CCCCC1)Cc1ccccc1-2 | -5 | 0 | 5 | -6
S=C(NCc1ccccc1)N1CCn2cccc2C1c1cccnc1 (stereo not drawn) | -8 | 0 | -15 | 0
CCC(=O)N1CCN(c2ccc(NC(=S)NC(=O)c3cccc([N+](=O)[O-])c3)cc2)CC1 | 5 | 33* | 1 | -1
CN(Cc1c(F)cccc1Cl)C(=O)c1ccc(COc2ccccc2)cc1 | 55* | i | 12 | -6
CC(=O)c1cccc(S(=O)(=O)N(C)C2CCN(C)CC2)c1 | 3 | i | -1 | 1
Cc1cc2cc(CNC(=O)c3ccc(Br)o3)ccc2n1C | -2 | 0 | -4 | 21
Cc1cccc(NC(=O)CCC(=O)N/N=C/c2cc([N+](=O)[O-])ccc2O)c1 | 3 | 1 | -17 | 2
SMILES | Y pestis TopoI | Vc quorum ag | CCHF vOTU inh | PrPC surface inh
Cc1ccc([N+](=O)[O-])cc1-c1[nH]c(-c2ccc(O)c(O)c2)nc1-c1ccccc1 | 1 | 25* | 2 | -1
CCN1CCN(Cc2c(O)c(Cl)cc3c(C)cc(=O)oc23)CC1 | 4 | 0 | -311 | -2
Clc1ccc(COn2c(-c3ccc(Cl)cc3)nc3ccccc32)cc1 | 27 | 2 | -2 | 9
c1ccc(-c2csc(Nc3nc(N4CCOCC4)nc(N4CCOCC4)n3)n2)cc1 | 15 | i | 10 | -2
Cc1ccc(N=C2SC(C(=O)Nc3ccc(OC(F)(F)F)cc3)C(N)=C2C(=O)Nc2c(C)cc(C)cc2C)cc1 (stereo not drawn) | -2 | 0 | 30* | 8
COc1ccc(OC)c2c(C)c(C)[nH]c12 | -8 | 0 | -17 | 7
CCOc1ccc(-c2c(C)n(-c3ccc(OCC)cc3)c3[n+]2CCCCC3)cc1 | 9 | -1 | -1 | 28*
Cc1c(N2C(=O)c3ccccc3C2=O)c(=O)n(-c2ccccc2)n1C | -2 | 17* | -10 | 3
CC(C)c1ccc(NC(=O)C2Cc3c(-c4ccc5c(c4)OCO5)ccnc3O2)cc1 (stereo not drawn) | 60* | i | 17 | 4
CCC(CC)NC(=O)c1ccc2c(c1)OCCO2 | 2 | 25* | -6 | -1
CCCSCC(=O)Nc1ncc2c(n1)-c1ccccc1CC2 | -2 | 0 | -32 | 10
CCCCCCNC(=O)O[C@H]1Cn2c(=O)n(CCCCCC)c(=O)n2[C@@H]2CN(S(=O)(=O)c3ccc(C)cc3)C[C@]12O | 32 | 0 | 28 | 7
Cc1ccccc1N1CCN(C2CCCN(C(=O)c3cc(CC(C)C)nn3C)C2)CC1 (stereo not drawn) | 31 | 1 | 4 | 3
Cc1ccc(Nc2ccc3nonc3c2[N+](=O)[O-])cc1 | -3 | 0 | 15 | -47
CC(=O)c1cccc(N=c2scc(-c3ccc(S(=O)(=O)N4CCOCC4)cc3)n2CCO)c1 | 24 | 0 | 6 | 24*
CCCn1c(O)c(N=N)c2ccccc21 | -9 | + | 2 | -9
COC(=O)c1ccccc1Nc1ccccc1 | -8 | i | 34* | -1
COc1cc(=O)n(C)c2ccccc12 | -1 | 21* | 4 | 9
Cc1sc(NC(=O)c2cc3ccccc3oc2=O)c(C(=O)OC(C)C)c1-c1ccccc1 | 1 | 0 | 0 | 1
COc1ccccc1-c1ocnc1C(=O)Nc1ccc(N2CCOCC2)cc1N1CCOCC1 | 18 | -1 | 6 | -2
CCC/C(=N\NC(=O)CNC(=O)/C=C/c1ccco1)c1ccccc1 | 7 | -6 | -3 | -12
COc1ccc(C2CC(c3ccccc3)=NN2C(=O)COC(=O)c2cccc(S(=O)(=O)N3CCOCC3)c2)cc1 (stereo not drawn) | 60* | i | 6 | -2
COCc1cc(C)nc(SCc2ccc([N+](=O)[O-])cc2)c1C#N | 9 | 0 | -3 | 0
N#Cc1sc2nc(-c3ccccc3)cc(-c3ccco3)c2c1N | -13 | -1 | 59* | -6
COc1c(N2CCN(C(=S)NCc3ccccc3)C(C)C2)c(F)cc2c(=O)c(C(=O)O)cn(C3CC3)c12 (stereo not drawn) | 62* | i | -12 | 4
SMILES | Y pestis TopoI | Vc quorum ag | CCHF vOTU inh | PrPC surface inh
O=C(Nc1ccccc1OC(F)F)c1ccc(Br)o1 | 0 | 32* | -1 | -2
O=C1C=CC2(O[C@H](c3ccccc3)[C@@H](c3ccccc3)O2)[C@H](Sc2ccccc2O)C1 | 23 | 1 | 13 | 89*
CCc1ccc(S(=O)(=O)/N=C2\C=C(Nc3ccc(C(=O)O)cc3)C(=O)c3ccccc32)cc1 | 4 | 0 | 112* | -14
Cc1cc(C(=O)OCC(=O)Nc2ccc(F)c(F)c2F)c(C)o1 | 5 | -1 | -9 | -1
Cc1cccc(C(=O)Nc2scc(-c3ccc(Br)cc3)c2C(=O)O)c1 | 0 | i | -7 | 6
COc1ccc(-n2c(-c3ccc(F)cc3)cnc2SCC(=O)NCc2ccco2)cc1 | 51* | i | 1 | -3

High-throughput results (PubChem)
